The target of test [1] is Cytochrome P450 1A2 (Homo sapiens) (UniProt P05177). The experiment in a line: p450-cyp1a2 (AID 410; calls by dose curve; note: potency is the fitted concentration of half-maximal effect). Summed up: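 Inhibition was calculated relative to 57 uM furafylline (full inhibition). The reaction used human CYP1A2 at 20nM with Luciferin-ME at its Km, 100uM, driven by an NADPH-regenerating system for 60 min at room temperature.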
Test [2] is described as follows: NFAT Signaling Pathway (AID 444; active = well fitted curve in either direction with a large enough effect, not every such curve was filed as active;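 note: carbachol stimulus at about its EC50 of 1 µM final; % is set by controls: 0 for no effect and ±100 for the full control effect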). Particulars: Jurkat NFAT-bla M1, carbachol, beta-lactamase ratio, 5 h; at 7.69 µM (top of the series) unless noted. Summed up: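 Jurkat cells with NFAT-driven β-lactamase reporter and co-expressed M1 receptor, stimulated with carbachol (final 1 uM, ~EC50), compound titration, 5 h at 37 °C. CCF4 loaded 1 h at RT; 460/530 nm ratio gave %activity and AC50.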

The nature of test [3]: Stat Signaling Pathway (AID 446; active = well fitted curve in either direction with a large enough effect, not every such curve was filed as active;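 note: ME-180 cervical cancer cells given 40 pM IL-6 alongside compound; SIE-controlled beta-lactamase reporter measured as 460/530 nm FRET emission ratio; % is set by controls: 0 for no effect and ±100 for the full control effect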). Particulars: ME-180 SIE beta-lactamase reporter, IL-6 stimulated, 5 h; at 7.69 µM (top of the series) unless noted. Summed up: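 Reporter line: ME-180 cervical carcinoma, SIE-beta-lactamase. Treatment: compound with 40 pM IL-6, 5 hrs, 37 C, in low-serum OPTI-MEM with 10 mM HEPES pH 7.3. Detection: 460/530 nm fluorescence.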
The target in test [4] is Glucocorticoid receptor (Homo sapiens) (UniProt P04150). The experiment in a line: GR-GFP Redistribution (AID 450;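 active = compounds whose dose series gives a full or clear partial fitted curve of increased nuclear translocation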; note: potency is the fitted concentration of half-maximal effect). Particulars: U2OS GR-GFP nuclear translocation, laser cytometry, 2 h.
The target is the same in test [5]. As to the kind of experiment: GR-EFC Redistribution (AID 451; calls by dose curve; note: potency is the fitted concentration of half-maximal effect). Particulars: CHO-K1 GR-EFC translocation, beta-gal luminescence, 2 h. Summed up:
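CHO-K1 cells expressing nuclear EA and GR-ED fragments of b-gal; compounds titrated up to 46 uM final, 2 h at 37 C. GR nuclear translocation read as complemented b-gal luminescence after 1 h RT detection.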

Test [6] concerns the target Mitogen-activated protein kinase 10 (Mus musculus) (UniProt Q61831). The experiment in a line: JNK3 AlphaScreen Assay (AID 530; active = well fitted curve in either direction with a large enough effect, not every such curve was filed as active;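 note: kinase came from lysate of stimulated human HepG2 cells; signal reports phosphorylation of biotinylated GST-cJun 1-79 at Ser73 with 10 µM ATP; % is set by controls: 0 for no effect and ±100 for the full control effect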). Summed up:
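qHTS format: compounds tested as titrations against IL-1beta/TNF-alpha-activated HepG2 lysate JNK3 with biotin-GST-cJun substrate and 10 uM ATP at room temperature. Loss of anti-phospho-cJun AlphaScreen signal indicates inhibition.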
(In general: Alpha assays give light when donor and acceptor beads are brought close together.)

For test [7], the target named is Cytochrome P450 3A4 (Homo sapiens) (UniProt P08684). The experiment in a line: qHTS Assay for Inhibitors and Substrates of Cytochrome P450 3A4 (AID 884). Note: nearly all actives have a fitted effect of over 50% in size. Note: potency is the fitted concentration of half-maximal effect. Put shortly:
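20 nM human CYP3A4 with 25 uM Luciferin-PPXE (at KM) in 200 mM KPO4, preincubated 10 min with compound; NADPH regeneration started a 60 min RT reaction. Luciferin detected by luminescence, normalized to 57 uM ketoconazole as full inhibition.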

Test [8] shares this target. As to the kind of experiment: qHTS Assay for Activators of Cytochrome P450 3A4 (AID 885). Note: nearly all actives have a fitted effect of over 65% in size. Summed up:
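Signal was normalized against complete inhibition by 57 uM ketoconazole. The reaction used 20nM CYP3A4 with 25uM Luciferin-PPXE, 10-min compound preincubation and a 60-min NADPH-supported step at RT.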
A general note: qHTS replaces the single test concentration by a dilution series.

For test [9], the target named is Cytochrome P450 2C19 (Homo sapiens) (UniProt P33261). The experiment in a line: qHTS Assay for Inhibitors and Substrates of Cytochrome P450 2C19 (AID 899). Note: nearly all actives have a fitted effect of over 60% in size. Note: potency is the fitted concentration of half-maximal effect. Summed up: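 5 nM human CYP2C19 with 10uM Luciferin-H EGE (at KM) in 50mM KPO4, compound preincubated 10 min at 37C, then NADPH regeneration for 60 min at 37C. Luciferin read by luminescence after detection reagent; normalized to 57uM ketoconazole as full inhibition.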

A short description of test [10]: qHTS Assay for Lipid Storage Modulators (AID 1519; calls by dose curve). Particulars: Drosophila S3 cells, BODIPY lipid droplet/cell ratio, laser cytometry, cells loaded with oleic acid; for activity change, negative = inhibition: at 57.5 µM (top of the series). Summed up: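 Cells seeded at 5,000 per well were treated with compounds over a concentration series and loaded with oleic acid (400 uM, as added). Lipid droplet fluorescence (488 nm excitation, 500-530 nm channel) was read by laser-scanning cytometry and normalized to 20 uM Triacsin C.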

Test [11] has as its target Dual specificity protein kinase CLK4 (Homo sapiens) (UniProt Q9HAZ1). The experiment in a line: qHTS Assay for Inhibitors of CDC-like Kinase 4 (Kinase-Glo Assay) (AID 1770). Note: nearly all actives have a fitted effect of over 65% in size. Note: potency is the fitted concentration of half-maximal effect. Summed up: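 Clk4 25 nM, RS peptide 100 uM, ATP 1 uM, pH 7.5 Tris, 10 mM MgCl2, 2.5 mM DTT; 4.5 h RT; ATP depletion read by Kinase-Glo luminescence.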
Test [12] has the same target. As to the kind of experiment: qHTS Assay for Inhibitors of CDC-like Kinase 4 (ADP-Glo Assay) (AID 1771). Note: nearly all actives have a fitted effect of over 70% in size. Note: potency is the fitted concentration of half-maximal effect. Summed up:
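Kinase reaction: Clk4 at 25 nM, RS repeat peptide substrate at 100 uM, ATP at 1 uM, 1 hr, room temperature. Product ADP detected as luciferase signal via ADP-Glo.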

For test [13] the target is unchanged. As to the kind of experiment: qHTS Assay for Inhibitors of CDC-like Kinase 4 (ADP-FP Assay) (AID 1795). Note: nearly all actives have a fitted effect of over 60% in size. Note: potency is the fitted concentration of half-maximal effect. Put shortly: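 Kinase activity was followed as ADP output, converted from fluorescence polarization with a calibration curve. Reactions ran one hour at low ATP (1 uM) with RS peptide substrate.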
The target of test [14] is Ubiquitin carboxyl-terminal hydrolase 1 (Homo sapiens) (UniProt O94782). The experiment in a line: Inhibitors of USP1/UAF1: Pilot qHTS (AID 504865). Note: nearly all actives have a fitted effect of over 35% in size. Note: potency is the fitted concentration of half-maximal effect. Put shortly:
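Enzyme-free wells gave the negative control, while test wells held 1nM USP1/UAF1 preincubated with compound for 15 min at room temperature. Ub-Rho at 150nM final started the reaction, and fluorescence at 480/540 nm was recorded kinetically.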

For test [15], the target named is Lysosomal acid glucosylceramidase (Homo sapiens) (UniProt P04062). As to the kind of experiment: Glucocerebrosidase-p2 (AID 348; in the data active = potency below about 10 µM; note: potency is the fitted concentration of half-maximal effect). Particulars: purified GBA, blue fluorogenic substrate, 40 min. Put shortly:
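Compounds titrated from 0.6 nM upwards against 0.2 nM enzyme in pH 5.9 citric acid/KH2PO4, taurocholate, tween-20; blue fluorogenic substrate 80 uM, 40 min room temperature, stopped and read Ex 365/Em 440 for AC50.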

Test [16] concerns the target 3',5'-cyclic-AMP phosphodiesterase 4B (Homo sapiens) (UniProt Q07343). As to the kind of experiment: qHTS Assay for Inhibitors of PDE-IV (AID 607; active = well fitted activation curve with a large enough effect in the main read-out, with a control signal flat, not every such curve was filed as active; note: % of control where 0% means no effect). Summed up:
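Cell-based read-out of cAMP via a modified cyclic nucleotide-gated channel and membrane potential dye (535/590 nm) in HEK293 cells expressing PDE4 endogenously. Compounds tested up to 22.9 uM final; 100 uM RO 20-1724 reference.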

Test [17] is described as follows: AP1 Signaling Pathway (AID 357; active = well fitted curve in either direction with a large enough effect, not every such curve was filed as active;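 note: ME-180 reporter cells stimulated with EGF at its EC50 level; % is set by controls: 0 for no effect and ±100 for the full control effect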). Particulars: ME-180 (cervical carcinoma) AP-1-bla reporter, EGF-induced, beta-lactamase ratio, 5 h; at 7.69 µM (top of the series) unless noted. Put shortly:
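Read-out was the 460nm/530nm emission ratio (excitation 405nm) after CCF4 loading for 2.5 hours at room temperature. Cells carried an AP-1-driven beta-lactamase reporter, were stimulated with EC50 EGF plus compound for 5 hours, and AC50 values came from titrations.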

The nature of test [18]: Confirmation and Secondary Assay for Modulators of Hemoglobin Beta Chain Splicing at IVS2 654 locus (AID 910).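 Note: HeLa cells stably carrying EGFP split by mutant beta-globin IVS2-654 intron; % of control where 0% means no effect.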 Put shortly:
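HeLa cells stably expressing EGFP interrupted by β-globin IVS2-654 intron, seeded overnight in Opti-MEM/2% FCS, then treated 2 days at 37 °C. Restored splicing read as total peak GFP intensity per well by laser scanning cytometry (488 nm excitation, 500–520 nm emission); 500 nM antisense PNA as control.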

Test [19] is described as follows: Confirmation and Secondary Assay for Modulators of Hemoglobin Beta Chain Splicing at IVS2 705 locus (AID 930).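 Note: HeLa cells stably expressing the EGFP-705 splicing reporter; GFP fluorescence per well restored by corrected splicing of the IVS2-705 intron in EGFP; % of control where 0% means no effect.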 Put shortly: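 Per-well GFP, captured at 1 x 8 µm resolution with 488 nm excitation, served as the read-out for HeLa EGFP-705 cells incubated 2 days with test compound versus DMSO.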
Setting [20] is: measured here: cell count channel max response.
[21] abbreviates: measured here: lipid channel max response.

SMILES strings stand for the structures. Records with an inconclusive call do not appear. Activity calls are given as the source filed them. Unless noted, calls come from the whole dose curve; as a rule, active = well fitted curve in the direction sought with a large enough effect; inconclusive = small, poorly fitted or top-dose-only effect, or another doubt; inactive = no such curve, though single readings can be large; an effect the other way counts as inactive or inconclusive.

Dual specificity protein kinase CLK4 (Homo sapiens), sequence (Q9HAZ1 whole entry, looked up): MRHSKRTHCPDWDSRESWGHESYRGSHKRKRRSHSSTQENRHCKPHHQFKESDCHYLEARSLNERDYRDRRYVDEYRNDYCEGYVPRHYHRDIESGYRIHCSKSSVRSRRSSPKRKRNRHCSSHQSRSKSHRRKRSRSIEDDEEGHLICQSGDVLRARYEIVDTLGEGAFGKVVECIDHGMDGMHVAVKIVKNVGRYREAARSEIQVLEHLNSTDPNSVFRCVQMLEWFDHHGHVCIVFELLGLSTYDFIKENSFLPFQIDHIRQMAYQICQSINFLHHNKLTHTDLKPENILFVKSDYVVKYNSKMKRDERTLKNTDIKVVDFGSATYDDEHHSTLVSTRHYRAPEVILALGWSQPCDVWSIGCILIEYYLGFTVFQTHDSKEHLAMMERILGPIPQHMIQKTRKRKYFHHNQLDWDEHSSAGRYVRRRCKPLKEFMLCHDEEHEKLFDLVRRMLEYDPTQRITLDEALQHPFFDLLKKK
Glucocorticoid receptor (Homo sapiens), sequence (P04150 whole entry, looked up): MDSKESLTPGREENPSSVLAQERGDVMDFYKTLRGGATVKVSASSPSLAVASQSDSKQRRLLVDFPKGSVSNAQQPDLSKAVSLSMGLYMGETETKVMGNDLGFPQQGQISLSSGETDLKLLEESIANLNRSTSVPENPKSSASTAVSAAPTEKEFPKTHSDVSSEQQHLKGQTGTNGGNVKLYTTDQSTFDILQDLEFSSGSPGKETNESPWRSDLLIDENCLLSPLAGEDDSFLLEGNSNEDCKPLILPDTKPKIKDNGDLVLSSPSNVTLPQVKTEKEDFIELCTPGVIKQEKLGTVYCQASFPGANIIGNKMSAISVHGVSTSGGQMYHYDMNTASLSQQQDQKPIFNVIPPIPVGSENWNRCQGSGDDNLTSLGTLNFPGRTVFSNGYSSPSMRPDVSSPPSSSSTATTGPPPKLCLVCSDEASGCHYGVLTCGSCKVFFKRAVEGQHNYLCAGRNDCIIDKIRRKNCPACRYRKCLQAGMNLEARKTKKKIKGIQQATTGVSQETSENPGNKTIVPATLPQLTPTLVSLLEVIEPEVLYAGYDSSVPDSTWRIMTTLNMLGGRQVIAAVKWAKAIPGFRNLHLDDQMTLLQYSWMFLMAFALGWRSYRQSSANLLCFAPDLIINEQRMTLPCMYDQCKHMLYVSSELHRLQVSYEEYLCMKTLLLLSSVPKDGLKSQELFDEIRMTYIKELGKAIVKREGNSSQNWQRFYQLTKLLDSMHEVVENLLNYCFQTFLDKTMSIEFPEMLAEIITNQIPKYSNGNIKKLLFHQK
3',5'-cyclic-AMP phosphodiesterase 4B (Homo sapiens), sequence (Q07343 whole entry, looked up): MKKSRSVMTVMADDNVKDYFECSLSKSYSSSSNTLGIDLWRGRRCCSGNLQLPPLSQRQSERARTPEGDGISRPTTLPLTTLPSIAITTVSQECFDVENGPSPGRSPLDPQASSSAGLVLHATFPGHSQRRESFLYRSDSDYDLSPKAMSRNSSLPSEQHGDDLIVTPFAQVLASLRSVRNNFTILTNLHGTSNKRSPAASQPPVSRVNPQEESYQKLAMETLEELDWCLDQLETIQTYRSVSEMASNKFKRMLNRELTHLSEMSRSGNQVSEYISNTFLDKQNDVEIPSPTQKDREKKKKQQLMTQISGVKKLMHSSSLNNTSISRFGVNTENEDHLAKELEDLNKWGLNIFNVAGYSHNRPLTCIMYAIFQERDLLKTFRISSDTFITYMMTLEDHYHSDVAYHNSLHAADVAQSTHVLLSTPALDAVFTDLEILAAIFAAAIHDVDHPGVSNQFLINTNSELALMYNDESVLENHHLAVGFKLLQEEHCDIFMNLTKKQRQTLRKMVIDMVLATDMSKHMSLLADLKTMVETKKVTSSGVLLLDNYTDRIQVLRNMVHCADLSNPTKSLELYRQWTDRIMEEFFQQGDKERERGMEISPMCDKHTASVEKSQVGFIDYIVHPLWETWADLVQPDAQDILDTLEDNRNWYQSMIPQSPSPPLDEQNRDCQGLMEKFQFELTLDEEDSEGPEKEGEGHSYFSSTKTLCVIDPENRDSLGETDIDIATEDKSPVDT
Cytochrome P450 2C19 (Homo sapiens), sequence (P33261 whole entry, looked up): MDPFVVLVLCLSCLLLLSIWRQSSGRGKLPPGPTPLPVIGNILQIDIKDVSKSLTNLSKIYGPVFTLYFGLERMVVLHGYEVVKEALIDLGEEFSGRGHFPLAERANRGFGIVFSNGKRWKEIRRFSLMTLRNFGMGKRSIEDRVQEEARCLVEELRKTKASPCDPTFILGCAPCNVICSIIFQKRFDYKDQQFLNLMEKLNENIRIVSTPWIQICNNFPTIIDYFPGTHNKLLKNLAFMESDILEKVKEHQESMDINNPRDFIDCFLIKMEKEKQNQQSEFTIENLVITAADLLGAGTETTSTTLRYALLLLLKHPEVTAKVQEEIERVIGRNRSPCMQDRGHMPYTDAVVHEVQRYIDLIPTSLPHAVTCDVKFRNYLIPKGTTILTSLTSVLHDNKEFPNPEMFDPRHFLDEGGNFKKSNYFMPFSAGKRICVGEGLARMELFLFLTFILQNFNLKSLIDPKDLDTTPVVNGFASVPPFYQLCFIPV
Ubiquitin carboxyl-terminal hydrolase 1 (Homo sapiens), sequence (O94782 whole entry, looked up): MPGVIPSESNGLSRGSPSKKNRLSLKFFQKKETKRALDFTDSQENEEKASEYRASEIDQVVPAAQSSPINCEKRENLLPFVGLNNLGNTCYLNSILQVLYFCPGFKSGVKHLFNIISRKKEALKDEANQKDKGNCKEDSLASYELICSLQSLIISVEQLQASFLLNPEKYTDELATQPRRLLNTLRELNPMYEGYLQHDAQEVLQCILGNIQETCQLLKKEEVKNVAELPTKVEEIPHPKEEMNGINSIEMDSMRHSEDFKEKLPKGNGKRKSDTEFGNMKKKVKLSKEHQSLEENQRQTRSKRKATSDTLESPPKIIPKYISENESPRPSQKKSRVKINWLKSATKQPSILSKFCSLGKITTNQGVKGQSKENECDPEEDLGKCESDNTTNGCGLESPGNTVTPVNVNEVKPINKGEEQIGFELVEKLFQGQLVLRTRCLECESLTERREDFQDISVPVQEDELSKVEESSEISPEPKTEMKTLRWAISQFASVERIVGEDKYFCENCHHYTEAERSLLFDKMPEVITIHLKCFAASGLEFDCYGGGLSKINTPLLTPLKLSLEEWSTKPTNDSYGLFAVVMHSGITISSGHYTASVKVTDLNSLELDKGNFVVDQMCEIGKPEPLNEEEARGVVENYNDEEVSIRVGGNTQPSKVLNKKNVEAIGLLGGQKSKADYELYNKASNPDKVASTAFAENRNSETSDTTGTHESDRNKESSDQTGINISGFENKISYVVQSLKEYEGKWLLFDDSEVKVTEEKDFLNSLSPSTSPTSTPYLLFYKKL
Lysosomal acid glucosylceramidase (Homo sapiens), sequence (P04062 whole entry, looked up): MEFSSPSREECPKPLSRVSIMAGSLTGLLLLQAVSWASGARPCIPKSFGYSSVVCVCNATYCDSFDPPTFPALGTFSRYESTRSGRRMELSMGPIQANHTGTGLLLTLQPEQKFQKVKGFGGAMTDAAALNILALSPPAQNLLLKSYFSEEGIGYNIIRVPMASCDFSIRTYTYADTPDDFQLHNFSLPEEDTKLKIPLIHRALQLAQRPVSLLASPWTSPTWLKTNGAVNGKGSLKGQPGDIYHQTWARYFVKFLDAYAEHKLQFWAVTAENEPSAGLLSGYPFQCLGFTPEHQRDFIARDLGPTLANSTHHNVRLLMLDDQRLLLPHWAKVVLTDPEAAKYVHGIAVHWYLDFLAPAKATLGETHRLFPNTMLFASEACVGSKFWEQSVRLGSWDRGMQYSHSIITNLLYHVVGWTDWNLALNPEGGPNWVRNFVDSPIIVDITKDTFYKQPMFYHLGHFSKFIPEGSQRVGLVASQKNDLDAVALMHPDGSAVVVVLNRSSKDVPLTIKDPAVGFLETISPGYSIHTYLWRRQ
Cytochrome P450 3A4 (Homo sapiens), sequence (P08684 whole entry, looked up): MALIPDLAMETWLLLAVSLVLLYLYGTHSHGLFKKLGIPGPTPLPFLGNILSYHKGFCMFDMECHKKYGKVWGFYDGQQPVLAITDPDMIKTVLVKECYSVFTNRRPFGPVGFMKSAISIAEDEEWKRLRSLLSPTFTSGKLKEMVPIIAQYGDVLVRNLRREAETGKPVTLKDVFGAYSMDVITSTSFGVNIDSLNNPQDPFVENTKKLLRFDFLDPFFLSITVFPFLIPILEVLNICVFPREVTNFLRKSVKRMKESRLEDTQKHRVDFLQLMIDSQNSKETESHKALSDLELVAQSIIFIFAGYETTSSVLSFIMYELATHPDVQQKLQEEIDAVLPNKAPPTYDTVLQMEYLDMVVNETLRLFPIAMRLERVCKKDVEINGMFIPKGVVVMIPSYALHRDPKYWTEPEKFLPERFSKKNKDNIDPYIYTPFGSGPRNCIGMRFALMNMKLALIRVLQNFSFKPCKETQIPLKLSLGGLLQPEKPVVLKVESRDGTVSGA
Cytochrome P450 1A2 (Homo sapiens), sequence (P05177 whole entry, looked up): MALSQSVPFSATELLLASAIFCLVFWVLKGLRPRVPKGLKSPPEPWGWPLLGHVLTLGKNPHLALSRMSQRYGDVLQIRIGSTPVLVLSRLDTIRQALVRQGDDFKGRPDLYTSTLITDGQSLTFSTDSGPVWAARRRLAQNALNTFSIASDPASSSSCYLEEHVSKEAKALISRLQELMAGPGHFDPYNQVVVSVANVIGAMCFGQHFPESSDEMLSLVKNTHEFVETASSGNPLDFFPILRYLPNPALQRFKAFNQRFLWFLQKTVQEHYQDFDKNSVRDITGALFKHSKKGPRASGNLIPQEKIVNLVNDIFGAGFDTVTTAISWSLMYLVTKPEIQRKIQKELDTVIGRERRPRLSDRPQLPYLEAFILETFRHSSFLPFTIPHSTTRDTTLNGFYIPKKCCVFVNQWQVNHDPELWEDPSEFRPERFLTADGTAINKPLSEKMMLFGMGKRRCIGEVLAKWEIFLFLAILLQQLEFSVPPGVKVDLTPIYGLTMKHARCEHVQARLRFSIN

Consider `COc1ccc(CNc2ncnc3ccc(-c4ccoc4)cc23)c(OC)c1`, for which the Potency was 1.58 µM (active) in test [1]; > 46 µM (inactive) in test [4]; > 46 µM (inactive) in test [5]; 3.16 µM (active) in test [7]; 7.94 µM (active) in test [9]; 0.708 µM (active) in test [11]. Besides, the results for the Potency in [12] and in test [13] were 1 µM (active) and 0.282 µM (active), respectively. Further, the activity change, negative = inhibition in test [2] was 4.83% (inactive); in [10], -9.76% (inactive). In addition, in test [3], the activity, negative = inhibition is -19.6% (inactive). Also, the Potency result in test [6], in [8] and in test [14] was “inactive” each time. The max response stood at 19.6% in test [10] (setting [20]) and 6.18% in test [10] (setting [21]).
Regarding `Clc1ccccc1-c1ccc2ncnc(NC3CCNCC3)c2c1`, the Potency is > 11.4 µM (inactive) in test [15]; 15.8 µM (active) in [1]; > 46 µM (inactive) in test [5]; 3.98 µM (active) in test [9]; 25.1 µM (active) in test [11]. The activity change, negative = inhibition was -8.44% (inactive) in [2] and 1.65% (inactive) in [10]. Besides, the activity, negative = inhibition in test [3] is -0.786% (inactive). Besides, the Potency result in [6], in test [16] and in [14] was “inactive” throughout. The figures for the max response in test [10] (setting [20]) and in [10] (setting [21]) were 0.483% and 1.92%, respectively.
Consider `COc1ccccc1-c1nc(N(C)C)c2ccccc2n1`, for which the Potency in test [15] is > 11.4 µM (inactive); in test [1], 0.398 µM (active); in test [4], > 46 µM (inactive); in test [5], > 46 µM (inactive). The activity change, negative = inhibition is 19.2% (inactive) in [17], -18.6% (inactive) in test [2] and -1.18% (inactive) in test [10]. Further, the activity, negative = inhibition in [3] was 31.2% (inactive). For the same compound, the Potency entry in test [6], in test [16], in test [8], in [11], in test [13] and in test [14] was “inactive” in each case. For the same compound, the max response in test [10] (setting [20]) was 4.21%; in [10] (setting [21]) it was -1.67%.
Consider `COc1ccccc1-c1nccc(NCc2ccccc2)n1`, for which the Potency in [15] was > 11.4 µM (inactive); in [1], 2.51 µM (active); in test [4], > 46 µM (inactive); in test [5], > 46 µM (inactive); in test [9], 7.94 µM (active); in test [14], 22.4 µM (active). For the same compound, the activity change, negative = inhibition in test [17] was -2.63% (inactive); in test [2], 1.11% (inactive); in test [10], 1.38% (inactive). In addition, the activity, negative = inhibition in test [3] was 1.51% (inactive). Further, the Potency entry in test [6], in [8], in [11] and in test [13] was “inactive” in each case. Further, the max response was 3.72% in test [10] (setting [20]) and 0.722% in [10] (setting [21]).
`CN1CCN(c2ncncc2-c2ccoc2)CC1`: the Potency in [15] was > 11.4 µM (inactive); in [4], > 46 µM (inactive); in [5] it was > 46 µM (inactive); in [7] it was 7.94 µM (active). The activity change, negative = inhibition in test [17] is -0.0355% (inactive); in test [2], -13% (inactive); in [10], 5.79% (inactive). Further, in test [3], the activity, negative = inhibition was -4.34% (inactive). Besides, the Potency entry in test [6], in test [16], in test [8], in test [9], in [12] and in test [13] was “inactive” each time. Further, the Potency entry in test [14] is “inactive”. Moreover, the results for the max response in test [10] (setting [20]) and in [10] (setting [21]) were 23.7% and 30.3%, respectively.
On to `Cc1occc(=O)c1O`, for which the Potency result in test [6], in [7], in test [18] and in [14] was “inactive” in each case. In addition, in test [19], the compound was classed as inactive. In [10], the activity change, negative = inhibition is 8.81% (inactive). The max response in test [10] (setting [20]) worked out at 0.823%; in test [10] (setting [21]) it was 13.2%.

The record behind these values is PubChem BioAssay (NCATS).
